The list is not random: actives were taken first. Their share in the collection is about 18%.
PLK1 PBD inh: inhibitors of human PLK1 polo-box domain binding | P53350 | Plk1 PBD binding of FITC phosphopeptide, fluorescence polarization | Potency, µM, for the others: max response, negative = inhibition, most hits filed as inhibitors | hit rate 2.8% among 360,000 | AID 720504; note: series mostly up to about 57 µM; nearly all actives have a fitted effect of over 65% in size
DT40 TDP1 no CPT: qHTS for Inhibitors of human tyrosyl-DNA phosphodiesterase 1 (TDP1): qHTS in cells in absence of CPT. DT40 Tdp1-/- hTDP1 cells, no CPT, ATP luminescence, 48 h. Potency, µM (titrated, usually from 46.2 µM), inactives show at the top dose activity change, negative = growth inhibition, most hits filed as inhibitors. hit rate 15% among 420,000; note: nearly all actives have a fitted effect of over 55% in size
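Compound effects on proliferation are scored in DT40 Tdp1-/-;hTDP1 cells in the absence of CPT. ATP levels (CellTiter-Glo luminescence) are recorded after a ≥48 hr, 37 °C incubation.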
VDR inhibitor: inhibitors of human vitamin D receptor | P11473 | VDR-SRC2-3 peptide fluorescence polarization, 2 h | Potency, µM, for the others: max response, negative = inhibition, usual class: inhibitors | hit rate 0.93% among 400,000
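Signal is fluorescence polarization, reporting how far test compounds block the interaction of VDR with the SRC2-3 coregulator peptide after a 2 h room-temperature incubation.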
KAT2A inh: GCN5L2 (KAT2A) acetyltransferase inhibition | Q92830 | Potency, µM (titrated, usually from 58.9 µM), for the others: top-dose activity change, negative = inhibition, usual class: inhibitors | GCN5L2 HAT assay, ThioGlo1 CoA-SH fluorescence | hit rate 0.21% among 390,000 | AID 504327
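Free CoA generated was detected with ThioGlo1 (50uM) fluorescence at Ex340nm/Em540nm, read immediately and after 20 min at room temperature. Enzyme, 20 nM in HEPES pH 7.5 buffer, saw compounds 15 min before adding 75uM H3(1-25) peptide and 70uM acetyl-CoA.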
DT40 TDP1 CPT: growth inhibition of DT40 Tdp1-/-;hTDP1 cells with camptothecin (screen for TDP1 inhibitors). chicken DT40 Tdp1-/-;hTDP1 cells + 20 nM CPT, ATP luminescence, 48 h. Potency, µM (titrated, usually from 46.2 µM), for inactives: at the top dose activity change, negative = growth inhibition, usual class: inhibitors. hit rate 12% among 420,000. AID 686979; note: nearly all actives have a fitted effect of over 55% in size
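Chicken DT40 Tdp1-/- cells stably complemented with human TDP1 were seeded at 400 cells/well in medium containing 20 nM camptothecin, exposed to pin-transferred compounds, and grown at 37 °C for at least 48 hr. Viability was read as ATP luminescence.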
TDP1 inh: inhibitors of human tyrosyl-DNA phosphodiesterase TDP1 | recombinant TDP1, AlphaScreen DNA substrate cleavage | Potency, µM (titrated, usually from 130 µM), without a hit: at the highest dose activity change, negative = inhibition, most hits filed as inhibitors | hit rate 0.28% among 350,000 | AID 485290; note: nearly all actives have a fitted effect of over 40% in size
Target sequence (Q9NUW8 whole entry, looked up): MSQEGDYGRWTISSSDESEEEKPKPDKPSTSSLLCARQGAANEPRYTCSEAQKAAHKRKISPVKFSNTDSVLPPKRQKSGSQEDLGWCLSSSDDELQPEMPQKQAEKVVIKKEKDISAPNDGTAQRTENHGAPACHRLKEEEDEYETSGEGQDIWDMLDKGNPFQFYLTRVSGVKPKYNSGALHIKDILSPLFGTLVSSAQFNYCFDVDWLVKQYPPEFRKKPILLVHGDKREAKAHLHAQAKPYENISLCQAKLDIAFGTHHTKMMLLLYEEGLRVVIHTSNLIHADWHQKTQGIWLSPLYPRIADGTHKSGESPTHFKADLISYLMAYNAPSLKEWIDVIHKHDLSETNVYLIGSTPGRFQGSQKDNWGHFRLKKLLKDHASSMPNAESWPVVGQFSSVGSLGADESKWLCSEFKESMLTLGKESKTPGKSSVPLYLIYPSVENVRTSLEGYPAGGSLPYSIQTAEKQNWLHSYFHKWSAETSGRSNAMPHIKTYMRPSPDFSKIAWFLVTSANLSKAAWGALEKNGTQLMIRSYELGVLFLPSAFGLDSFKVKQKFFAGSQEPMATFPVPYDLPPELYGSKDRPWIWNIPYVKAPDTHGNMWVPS
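Compounds were preincubated with Tdp1 (1 nM final) for 15 min at room temperature before substrate (15 nM final) started a 5 min reaction; beads (10 ug/ml final) were then added for 10 min before AlphaScreen detection.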
* marks the source's active call; other numbers are inactive results; ? = inconclusive; . = no result shown; [ ] = remark or other dose. Calls come from the whole dose curve; as a rule, active = well fitted curve in the direction sought with a large enough effect; inconclusive = small, poorly fitted or top-dose-only effect, or another doubt; inactive = no such curve, though single readings can be large; an effect the other way counts as inactive or inconclusive. % is set by controls: 0 for no effect and ±100 for the full control effect; potency is the fitted concentration of half-maximal effect.

SMILES	PLK1 PBD inh	DT40 TDP1 no CPT	VDR inhibitor	KAT2A inh	DT40 TDP1 CPT	TDP1 inh
COc1ccc(OC)c(NC(=O)Cn2c(=O)n(-c3ccc(Cl)cc3)c(=O)c3c(C)c(C)sc32)c1	.	?	-7%	4%	?	3%
C/C(=N\NC(=O)c1cccc(S(=O)(=O)N2CCCC2)c1)c1cccs1	27µM*	-30%	-18%	?	?	-7%
COc1ccc(/C=N/NC(=O)c2cccc([N+](=O)[O-])c2)cc1O	-20%	?	0%	-1%	-29%	-2%
CC(=O)NCc1cc(Cl)c2cccnc2c1O	.	.	.	0%	.	.
CCc1ccc2c(Cl)c(C(=O)N/N=C/c3c[nH]c4ccccc34)sc2c1	1%	?	-2%	-28%	21µM*	6%
O=C(NCCC(=O)N1CCN(C(=O)c2ccco2)CC1)c1ccc(Br)cc1	-3%	-9%	-17%	1%	15%	.
COc1ccccc1Nc1c2ccccc2nc2ccccc12	8%	16µM*	0%	-1%	16µM*	.
COc1ccc(Cn2c(=O)c3[nH]cnc3n(-c3ccccc3C)c2=O)cc1	1%	5.2µM*	3%	-6%	3.7µM*	3%
COCCNC(=O)CSc1ccccc1C(=O)NC1CCCc2ccccc21 (centres undefined)	-11%	-18%	4%	-5%	4%	0%
CCn1nc(C)c(NC(=O)c2cnn3c(C(F)F)cc(-c4ccccc4)nc23)c1C	-22%	?	-6%	-4%	?	6%
Cc1ccc([N+](=O)[O-])cc1S(=O)(=O)N1CCn2cccc2C1c1ccccc1 (centres undefined)	.	?	8%	-21%	21µM*	13%
OC[C@@H]1CN(CCN2CCOCC2)C[C@H](n2cnc3c(NC4CCCC4)ncnc32)O1	-6%	-5%	.	.	3%	.
CCCNc1ncnc2nc[nH]c12	-6%	-15%	9%	-2%	?	10%
CC(C)Cc1nc2cc(NS(=O)(=O)N(C)C)cc(C(=O)N3CCOCC3)c2n1C	.	3%	.	.	8%[9.04 µM]	.
COC(=O)C1CCN(C(=O)COC(=O)c2ccc3[nH]c4c(c3c2)CCCC4)CC1	4%	10µM*	6%	-5%	13µM*	7%
Cc1c(Cl)c(C(=O)N2CCCC2)nn1C	-5%	4%	17%	2%	5%	-5%
COc1cccc(-c2cc(C(F)(F)F)nc(NCCc3ccc(OC)c(OC)c3)n2)c1	.	?	1%	-10%	?	0%
O=C(NCC1(c2ccccc2)CCCC1)C1(c2ccccc2)CCCC1	-1%	?	-3%	-4%	?	-11%[56.1 µM]
COc1ccc(CC(=O)Nc2sc3c(c2C(=O)Nc2c(C)cccc2C)CCCCC3)cc1	.	.	-20%	-3%	.	1%
O=C(Oc1coc(CSc2nnc(NC(=O)c3cccs3)s2)cc1=O)c1ccccc1	-12%	-14%	-7%	25%	-8%	-8%
COc1ccc(CCNc2nc(C)c(C(C)=O)s2)cc1OC	4.7µM*	?	40µM*	?	?	13%
O=C(COC(=O)COc1ccccc1)Nc1ncc([N+](=O)[O-])s1	17µM*	?	?	-9%	23µM*	-8%
COc1cc(C(=O)NCC2CCCCC2)ccc1OCc1c(C)noc1C	-2%	19%	-2%	-1%	-8%	0%
CC1Cc2ccccc2N1C(=O)CSc1nc2c(c(=O)n(C)c(=O)n2C)n1Cc1ccccc1 (centres undefined)	-6%	21µM*	-7%	-2%	23µM*	7%
Cc1cccc(Nc2cc(C)c3c(O)cccc3n2)c1C	3%	23µM*	12%	-3%	21µM*	12%
CSc1ccccc1C(=O)N1CCCCC1	-7%	-19%	-10%	-3%	-15%	-3%
O=C(CSc1nc2ncc(Cl)cc2[nH]1)N1CCC(Cc2ccccc2)CC1	-9%	-8%	-23%	-1%	-30%	-3%

Bioassay records: PubChem BioAssay, National Center for Advancing Translational Sciences (NCATS)
